Compounds without any hit were thinned out: in the full panel of roughly 79,000, 15% have a hit. Unmarked numbers belong to inactive results. Calls of active or inactive are those of the source. Rule as the data show it: active = growth inhibition above about 70%; inactive = the rest.

Assay [1] is described as follows: NCI Yeast Anticancer Drug Screen. Data for the rad50 strain (AID 155).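 Also: 0% = growth of vehicle-only cultures of the same strain.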 The conditions noted are these: S. cerevisiae rad50 strain growth inhibition; at 50.0 µM; hits give high values. The essentials: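 Genetically altered yeast (DNA repair pathway); compound treatment; growth inhibition vs vehicle ctrl.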
Assay [2] in a line: NCI Yeast Anticancer Drug Screen. Data for the mec2-1 strain (AID 157). The conditions noted are these: S. cerevisiae mec2-1 strain, at 50.0 µM, hits give high values. In outline: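 mec2-1 yeast strain, carrying an alteration in DNA damage repair or cell cycle control, was exposed to compounds; growth inhibition was measured relative to vehicle-treated controls.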
Assay [3] can be described thus: NCI Yeast Anticancer Drug Screen. Data for the sgs1 mgt1 strain (AID 161).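 Also: 0% = growth of cultures given vehicle only.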 To be noted: S. cerevisiae sgs1 mgt1 strain, at 50.0 µM, hits give high values. The essentials:
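Yeast cells carrying a defined DNA-repair defect were exposed to test compounds. Growth inhibition was measured relative to vehicle-treated controls.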

A short description of assay [4]: NCI Yeast Anticancer Drug Screen. Data for the cln2 rad14 strain (AID 165).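 Also: 0% = growth equal to vehicle treated cultures.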 The conditions noted are these: S. cerevisiae cln2 rad14 strain, at 50.0 µM, hits give high values. In outline:
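Yeast carrying cln2 and rad14 alterations (cell cycle control and DNA damage repair) were exposed to compounds. Growth inhibition was measured against vehicle-treated controls.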

Assay [5] can be described thus: NCI Yeast Anticancer Drug Screen. Data for the bub3 strain (AID 167). The conditions noted are these: S. cerevisiae bub3 mutant strain, at 50.0 µM, hits give high values. The essentials:
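Yeast carrying a defined mutation is treated with each compound, and growth is compared with that of vehicle-exposed cells to give inhibition.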

Assay [6] is described as follows: NCI Yeast Anticancer Drug Screen. Data for the mlh1 rad18 strain (AID 175). To be noted: S. cerevisiae mlh1 rad18 strain growth inhibition; at 50.0 µM; hits give high values. The essentials: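 Growth inhibition of the yeast strain was measured after compound exposure and expressed relative to vehicle-treated controls. The strain carries defined defects in DNA damage repair.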

Consider `Cc1ccc(NC(=O)CCC(=O)C(C#N)c2ccc(Cl)cc2)cc1C` (stereo not given), for which the growth inhibition in assay [1] is -8.25%; in assay [2], -7.95%; in assay [3], 8.55%; in assay [4] it was 4.75%; in assay [5], 8.4%; in assay [6] it was 0.25%.
Turning to `Nc1nc(Cc2ccccc2)cs1`, the growth inhibition in assay [1] was 24.7%; in assay [2] it was 24.7%; in assay [3] it was 16.1%; in assay [4], 7.5%; in assay [5], 3.35%; in assay [6], 12.6%.
Take `CC1C=CC(C)S(=O)N1C(=O)Cc1ccccc1` (stereo not given): the growth inhibition in assay [1] was -2.6%; in assay [2] it was -14.6%; in assay [3], -9.35%; in assay [4], -16.9%; in assay [5] it was -25.5%; in assay [6], -19.6%.
Regarding `Cc1cc(SCC(=O)c2ccccc2)nc2ccccc12`, the growth inhibition in assay [1] was -6.75%; in assay [2] it was -24.1%; in assay [3], -8.85%; in assay [4], -2.25%; in assay [5] it was -53.1%; in assay [6], -2.7%.
In the case of `CC(=O)OC1CC2CC3C(C)CCC3(C2(C)C)C1(C)O` (stereo not given), the growth inhibition in assay [1] is -12.9%; in assay [2], -0.25%; in assay [3] it was -0.7%; in assay [4] it was 0.7%; in assay [5], 11.4%; in assay [6], -11.5%.
In the case of `C(=C\c1cccs1)/c1csnn1`, the growth inhibition in assay [1] was 0.7%; in assay [2], 15.7%; in assay [3], 3.45%; in assay [4], 12.8%; in assay [5], -1.75%; in assay [6], -7.55%.
For `CCc1nc(N)nc(N)c1-c1ccc2nn(-c3ccccc3)[n+]([O-])c2c1`, the growth inhibition is 4.25% in assay [1]; 10.8% in assay [2]; 20% in assay [3]; 14.8% in assay [4]; 14% in assay [5]; 4.85% in assay [6].
Regarding `COC(=O)CCSCCC(=O)OC`, the growth inhibition was 1.5% in assay [1]; -0.15% in assay [2]; -8.15% in assay [3]; -8.2% in assay [4]; 1.75% in assay [5]; -1.95% in assay [6].
Take `COC(=O)c1cccc(=O)o1`: the growth inhibition was 2.55% in assay [1]; 0.1% in assay [2]; -18.4% in assay [3]; -79% in assay [4]; -1.2% in assay [5]; 2.15% in assay [6].
Regarding `CC(O)CCCCC(O)CCC[C@H](O)[C@H]1CCC([C@H]2CCC([C@@H](O)CCCCCCCCCCCCC3=C[C@H](C)OC3=O)O2)O1` (stereo not given in full), the growth inhibition in assay [1] is 40.9%; in assay [2] it was 29.1%; in assay [3] it was 71.2% (active); in assay [4] it was 85.5% (active); in assay [5], -16.7%; in assay [6], 81.7% (active).
Consider `Cc1cc(S(=O)(=O)Nc2cc(N)[nH]n2)c(SCc2nc(N)nc(N(C)C)n2)cc1Cl`, for which the growth inhibition was 11.2% in assay [1]; 8.7% in assay [2]; -0.1% in assay [3]; 2.7% in assay [4]; 6.6% in assay [5]; 8.05% in assay [6].
With `NC(CCC(=O)NC(CSSCCCCS(=O)O)C(=O)NCC(=O)O)C(=O)O` (stereo not given), the growth inhibition was -1.65% in assay [1]; -8.2% in assay [2]; 11.3% in assay [3]; -10.2% in assay [4]; 14.2% in assay [5]; 1.4% in assay [6].
Take `C/C=C(\C)C(=O)OC1C2C(C)=CC(=O)C(O)C2(C)C2C3(O)OCC24C1OC(=O)C(OC(C)=O)C4C(C)C3O` (stereo not given): the growth inhibition in assay [1] was 91.9% (active); in assay [2], 93.3% (active); in assay [3], 92.8% (active); in assay [4], 91.8% (active); in assay [5], 91.7% (active); in assay [6] it was 91.6% (active).
On to `Cc1ccc(F)cc1S(N)(=O)=O`, for which the growth inhibition in assay [1] is -19.4%; in assay [2] it was -9.65%; in assay [3], -16.6%; in assay [4] it was -14.4%; in assay [5] it was 12.3%; in assay [6], -7.8%.
On to `Cn1cnc(CCc2ccccc2)n1`, for which the growth inhibition is -8.95% in assay [1]; -3.05% in assay [2]; -24.2% in assay [3]; -19% in assay [4]; -24.1% in assay [5]; -11.2% in assay [6].
`COc1c(OC)c(C2(O)C(=O)N(C)c3ccccc32)c2c(c1C1(O)C(=O)N(C)c3ccccc31)OCO2` (stereo not given): the growth inhibition in assay [1] is 4.25%; in assay [2], 1.7%; in assay [3] it was -14.9%; in assay [4] it was 1.2%; in assay [5] it was 3.05%; in assay [6], 22.9%.
In the case of `CCCNC(C)=O`, the growth inhibition in assay [1] is 12.2%; in assay [2], -26.1%; in assay [3], -24.9%; in assay [4], -27.1%; in assay [5] it was -8.55%; in assay [6], -1.25%.
Turning to `CSc1nc2cc(C)c(C)cc2[nH]1`, the growth inhibition in assay [1] was -5.1%; in assay [2] it was -3.1%; in assay [3], 27.8%; in assay [4], -25.5%; in assay [5], 15.1%; in assay [6] it was -6.85%.
With `O=[N+]([O-])c1nccn1CCCNc1c2ccccc2nc2ccccc12`, the growth inhibition in assay [1] is 25.1%; in assay [2], 7.95%; in assay [3], 27.8%; in assay [4] it was 23.1%; in assay [5] it was 6.5%; in assay [6] it was 17.9%.
For the compound `COCC(N=CN1CCCc2ccccc2[C@@H]1CCCCl)C(C)(C)C` (stereo not given in full), the growth inhibition in assay [1] was -6.6%; in assay [2] it was 10.1%; in assay [3], 25.9%; in assay [4], 19.7%; in assay [5], 19.9%; in assay [6], 13.1%.

(Values after PubChem BioAssay (NCI).)
